# Measurements as given in PubChem BioAssay (NCI).
# The panel holds about 83,000 compounds, 20% with a hit somewhere; the sample as a whole holds those more often.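 Interpretation: 100, growth as untreated; towards 0, rising growth inhibition; 0, no net growth; 0 to -100, cell death. Compounds scoring below 10 were considered active.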 Calls of active or inactive are those of the source.
# Test system: RPMI-8226 leukemia
# Test: NCI-60 one-dose screen, 48 h (100 = growth as untreated, 0 = no growth, -100 = all killed)
# Settings: 10 µM
# Experimental: Growth inhibition of the RPMI-8226 human tumor cell line is measured as a screen for anti-cancer activity. Cells are grown in 96 well plates and exposed to the test compound for 48 hours. Compounds are tested at a single concentration, which is 10^-5 M for most compounds. The reported endpoint is percent growth (GI% or GIPRCNT), where numbers from 0 - 100% represent growth inhibition, and numbers from -100% - 0 represent cell death. For example, a value of 40 represents 60% growth inhibition. A value of 0 means no net growth occurred over the course of the experiment. A value of -40 indicates 40% of cells at the beginning of the experiment died by the end of the experiment. A value of -100 means all cells are dead at the end of the experiment.
# NCI-60 Human Tumor Cell Lines Screen was performed using the standard one-dose NCI protocol, which is described in more detail at https://dtp.cancer.gov/discovery_development/nci-60/default.htm.
# Compounds with GIPRCNT values below 10 were considered active. Activity score was based on GIPRCNT using the following formula: […]
# Score is 0 for GIPRCNT values of 100 or above, 50 for GIPRCNT values of 0, and 100 for GIPRCNT values of -100.
row,SMILES,growth
1,O=c1oc2cc(OS(=O)(=O)c3ccccc3)ccc2c2c1CCCCC2,23.4% (inactive)
2,Clc1cc2c(c(CSc3nc4ccccc4n4cccc34)c1)OCOC2,49% (inactive)
3,O=C(NC(Cc1ccc(O)cc1)C(=O)N=Nc1c(O)[nH]c2ccccc12)c1ccccc1 (stereo not given),112% (inactive)
4,CCCN(CCC)CCC(O)c1cc2c(c3ccccc13)CCCC2 (stereo not given),86.1% (inactive)
5,COc1ccc(-c2nc3sc(-c4ccc(OC)cc4)c(-c4ccc(OC)cc4)n3c2/C=C/c2ccc(C(C)C)cc2)cc1,97.4% (inactive)
6,C#Cc1ccc(-n2c(/C=C/c3ccc(Cl)c(F)c3)nc3ncccc3c2=O)cc1,-14.9% (active)
7,CCc1ccc2c(c1)N(CCO)C1=C(C(=O)OC1)C2c1ccccc1 (stereo not given),101% (inactive)
8,O=C(Nc1cccc(-n2cc(-c3ccncc3)c(-c3ccc(O)c(Cl)c3)n2)c1)c1ccc(N2CCOCC2)c(C(F)(F)F)c1,-18% (active)
9,COc1ccc(-c2nc(-c3nc4ccc(OC)cc4[nH]3)cc3c2[nH]c2ccccc23)cc1,-28.2% (active)
10,Nc1ncnc2[nH]c(=O)[nH]c12,195% (inactive)
11,FC(F)(F)c1ccc(-c2cnc(Cl)nc2N2CCC3(CC2)OCCO3)cc1,76.3% (inactive)
12,Cc1cccc2c1O/C(=C\c1ccc([N+](=O)[O-])o1)C2=O,-34.7% (active)
13,Nc1c(C(=O)Nc2cccc3ccccc23)sc2nc3c(cc12)C(=O)CCC3,15.7% (inactive)
14,COc1cc(-c2cc(-c3cc4c([nH]c5ccccc54)c(-c4cc(OC)c(OC)c(OC)c4)n3)cc(-c3ccccc3)n2)cc(OC)c1OC,46% (inactive)
15,CCN(CC)CCNC(=O)c1ccc(NC(C)=O)cc1,112% (inactive)
16,CCOC(=O)C1CCc2c(ccc3ccccc23)N1CCC#N (stereo not given),104% (inactive)
17,CC/C(=C(/c1ccc(OCCN(C)C)cc1)c1ccc(OC(=O)CCC(=O)c2c(C)[nH]c(/C=C3\N=C(c4ccc[nH]4)C=C3OC)c2C)cc1)c1ccccc1,-22.3% (active)
18,Cc1ccc(-c2n[nH]c(=O)c3noc(-c4ccc(C)cc4)c23)cc1,11.8% (inactive)
19,CSCCCNC(=O)c1ccc2c(c1)/C(=C/c1[nH]c(C)cc1C)C(=O)N2,19.7% (inactive)
20,COc1cc(C(=O)/C=C/c2cc(-c3cc(OC)c(OC)c(OC)c3)n[nH]2)cc(OC)c1OC,-46.1% (active)

row,SMILES,growth
1,O=C1/C(=C\c2ccc(F)cc2)CN(C(=O)c2ccccc2)C/C1=C\c1ccc(F)cc1,-19.5% (active)
2,Cc1cc(N(CCCNc2ccnc3cc(Cl)ccc23)Cc2ccc3c(c2)OCO3)nc(N2CCOCC2)n1,-29.6% (active)
3,CCOC(=O)N/N=C\C(C)=N\NC(=O)OCC,98.8% (inactive)
4,Fc1ccc(-c2nnc(-c3c(-c4ccc(F)cc4)nc4ccccn34)o2)cc1,85.1% (inactive)
5,CC(=O)N1N=C(c2ccc(Cl)cc2)CC1c1sc(Cl)nc1Cl (stereo not given),87.5% (inactive)
6,CCN(CC)Cc1cc(Nc2ccnc3cc(Cl)ccc23)ccc1OC,72.2% (inactive)
7,COC(=O)[C@@H]1[C@H](O)[C@H](C)[C@H](O)[C@@](C)(O)/C=C\C=C(C)C(=O)Nc2c(C)c(OC(C)=O)c3c(c2O)C(=O)C(C)=C2OCOC(=C23)C(C)=C[C@@](C)(O)[C@H](O)[C@@H](C)[C@H]1OC(C)=O,-13.2% (active)
8,O=C(Nc1cccc(-n2cc(-c3ccncc3)c(-c3ccc(O)c(Cl)c3)n2)c1)c1cccc(C(F)(F)F)c1,13.4% (inactive)
9,Nc1ccc2cc(S(=O)(=O)O)cc(O)c2c1N=Nc1ccc(F)cc1,106% (inactive)
10,CCOC(=O)N1C=CC2C=CC1C1C=CC=CC2N1C(=O)OCC (stereo not given),89.5% (inactive)
11,Clc1ccc(Nc2ccnc(NCCNc3ccnc4cc(Cl)ccc34)n2)cc1,-48.9% (active)
12,CN1c2ccccc2[C@]2(Cc3ccccc3)Cc3ccccc3N[C@H]12,98.9% (inactive)
13,O=C(Nc1ccc(Cl)cc1)N1NC(c2ccc(Cl)cc2)C=C1c1ccccc1 (stereo not given),99.5% (inactive)
14,Cc1cc(Cl)nc(N(CCCNc2ccnc3cc(Cl)ccc23)Cc2cccs2)n1,-48.5% (active)
15,CCOC(=O)C(CSC(c1ccccc1)(c1ccccc1)c1ccccc1)NC(=O)C(CSC(c1ccccc1)(c1ccccc1)c1ccccc1)NC(c1ccccc1)(c1ccccc1)c1ccccc1 (stereo not given),105% (inactive)
16,COc1ccc(NC2=NC(C)(CO)CS2)cc1 (stereo not given),83.6% (inactive)
17,COc1ccc(Nc2nc3ccc(NC(=O)NC4CCCCC4)cc3[nH]c2=O)cc1,66.2% (inactive)
18,COc1cc(C)ccc1C(=O)c1ccc(C)cc1OC,21.9% (inactive)
19,Nc1nc(-c2ccccc2Cl)cc(-c2ccc(Cl)cc2Cl)n1,35.2% (inactive)
20,O=C(O)CCCCSc1ncnc2nc[nH]c12,108% (inactive)
